RORgamma inh: qHTS for inhibitors of ROR gamma transcriptional activity | 310,000 tested, 5.4% active | Nuclear receptor ROR-gamma (Mus musculus), P51450 | Drosophila S2 Gal4-RORgamma UAS-luciferase reporter, 20 h | Potency, µM (doses to about 53.6 µM), without a hit: at the highest dose activity change, negative = inhibition, most hits filed as inhibitors; note: potency is the fitted concentration of half-maximal effect; % is set by controls: 0 for no effect and ±100 for the full control effect; nearly all actives have a fitted effect of over 60% in size
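Using a luciferase readout, inhibitors were identified by reduced reporter activity in Drosophila cells coexpressing a copper-inducible Gal4–ROR gamma fusion and UAS-driven Photinus luciferase, incubated 20 hr after 700 uM copper sulfate.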
ERG Ets-DNA blk: qHTS for Small Molecule Inhibitors of the ERG Ets/DNA interaction; 370,000 tested, 0.028% active; Potency, µM (top dose mostly 76.9 µM), inactives show at the highest dose FP activity, negative = inhibition, actives largely listed as inhibitors; Transcriptional regulator ERG (Homo sapiens), P11308; AID 624246, 2012; fluorescence polarization, His-ERG Ets domain / labelled DNA; active = well fitted inhibition curve with a large enough effect in the polarisation, with a control signal flat; inconclusive = small, poorly fitted or top-dose-only effect, or effect the other way, or a change in a side signal; inactive = no such curve, though single readings can be large or run the other way; the % refers to the polarisation;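 note: polarization taken with two DNA probes labelled with fluorescein and Texas red; potency is the fitted concentration of half-maximal effect; % of control where 0% means no effect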
Target sequence (P11308 whole entry, looked up, the tested form may be a part): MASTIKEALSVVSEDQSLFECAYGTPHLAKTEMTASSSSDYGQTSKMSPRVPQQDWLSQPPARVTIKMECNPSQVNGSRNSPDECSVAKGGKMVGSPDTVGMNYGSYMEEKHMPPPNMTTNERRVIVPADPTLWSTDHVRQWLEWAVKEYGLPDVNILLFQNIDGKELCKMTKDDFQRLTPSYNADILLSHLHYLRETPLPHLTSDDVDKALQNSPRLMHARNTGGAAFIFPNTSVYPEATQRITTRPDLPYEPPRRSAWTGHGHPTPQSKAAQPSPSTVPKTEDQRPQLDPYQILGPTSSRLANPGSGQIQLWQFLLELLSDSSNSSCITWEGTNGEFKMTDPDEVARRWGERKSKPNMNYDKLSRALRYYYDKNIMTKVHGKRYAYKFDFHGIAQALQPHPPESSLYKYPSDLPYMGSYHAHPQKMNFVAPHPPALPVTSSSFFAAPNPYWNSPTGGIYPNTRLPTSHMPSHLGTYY
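His-tagged ERG Ets domain (1 uM in the protein solution; 300mM KCl, 50mM Tris-HCl, 1mM EDTA, 1mM DTT, pH 7.5) received compound, then a probe mix of 5 nM fluorescein-DNA and 100nM Texas-615-DNA. Fluorescence polarization was read for both dyes.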
VP16 counter: VP16 counterscreen qHTS for inhibitors of ROR gamma transcriptional activity. Drosophila S2 Gal4-VP16 UAS-luciferase, luminescence, 20 h. Potency, µM (highest dose often 53.6 µM), inactives show at the highest dose activity, negative = inhibition, most hits filed as inhibitors. 310,000 tested, 3.5% active. AID 2546, 2010;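 note: Gal4-VP16 expression switched on by copper sulfate through the metallothionein promoter; potency is the fitted concentration of half-maximal effect; % is set by controls: 0 for no effect and ±100 for the full control effect; nearly all actives have a fitted effect of over 50% in size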
Integrin act MD: qHTS for Activators of Integrin-Mediated Alleviation for Muscular Dystrophy. alpha7betagal myoblasts, beta-gal FDG fluorescence, 48 h. Potency, µM (doses to about 38.3 µM), without a hit: top-dose activation, most hits filed as activators. 350,000 tested, 0.064% active;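 note: potency is the fitted concentration of half-maximal effect; 100% = response of the positive control SU9516; nearly all actives have a fitted effect of over 60% in size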
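Alpha7betagal+/- myoblasts (passage 13) were plated 16-24 hr, then exposed to compounds (1:260 dilution of DMSO stock) for 48 hours at 37C. After MPER lysis, β-galactosidase reporter activity was read as FDG fluorescence (ex 480/em 540) after 30 minutes.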
Giardia killer: Small Molecules that selectively kill Giardia lamblia: qHTS; Giardia lamblia trophozoite viability; activity change, % at 7.66 µM, hits read low; AID 540267, 2011; 340,000 tested, 0.15% active; in the data active = activity change below about -80%; inconclusive = between about -30% and that limit;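 note: parasites exposed to compound for two days anaerobically before the ATP read; % is set by controls: 0 for no effect and ±100 for the full control effect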
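Trophozoite viability was measured as ATP-dependent luminescence, read 15-30 min after reagent addition. Before that, parasites at 100 cells/well were exposed to compounds for 48 h, anaerobically, at 37 deg C.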
Starred values were filed as active, the others as inactive; ? = inconclusive; / = not tested or not shown; [ ] = another dose, or the depositor's remark. Shown is part of a subset that was picked to be rich in hits. Unless noted, calls come from the whole dose curve; as a rule, active = well fitted curve in the direction sought with a large enough effect; inconclusive = small, poorly fitted or top-dose-only effect, or another doubt; inactive = no such curve, though single readings can be large; an effect the other way counts as inactive or inconclusive.

SMILES | RORgamma inh | ERG Ets-DNA blk | VP16 counter | Integrin act MD | Giardia killer
c1ccc2oc(-c3csc(NCC4CCCO4)n3)cc2c1 (centres undefined) | 7.9µM* | -1% | ? | -6% | 14
Cc1noc(-c2ccc(Cl)cc2)c1C(=O)O/N=C(\N)c1ccc(C(C)(C)C)cc1 | 7.1µM* | -6% | 7.9µM* | -44% | -24
CCCCNC(=S)NCc1ccc2[nH]c3c(c2c1)CCCC3 | 5µM* | 3% | 10µM* | -13% | 15
O=C(CCC(=O)Nc1ccc(Br)cc1)N/N=C/c1cc([N+](=O)[O-])ccc1O | -34% | 2% | -23% | ? | 18
O=C1N/C(=N\N=C\c2cccs2)SC1Cc1cccc(Cl)c1Cl (centres undefined) | 0.32µM* | 0% | 0.22µM* | -10% | 9
C=Cc1cccc(C)c1 | -2% | / | -1% | / | /
CCCCC(=O)Nc1ccc(Cl)cn1 | 43% | / | 1% | 11% | 3
COC(=O)c1c(C)[nH]c(C=O)c1-c1ccccc1 | 6% | -19% | -11% | -5% | -1
Oc1c(C(c2cccs2)N2CCN(c3ccccc3)CC2)ccc2cccnc12 (centres undefined) | 5µM* | / | 7.9µM* | / | /
COc1ccccc1-c1nn2c(-c3ccccc3Cl)nnc2s1 | -16% | / | 2% | / | /
CCOC(=O)C1CCCN(C(=O)COc2ccc(N(C)S(=O)(=O)c3ccc(F)cc3)cc2)C1 (centres undefined) | 0% | 10% | -9% | 10% | 19
COc1cc(C(=O)Nc2nc3ccc(S(C)(=O)=O)cc3s2)cc(OC)c1C | -26% | 0% | -17% | -16% | ?
CC1CCCCC1NC(=S)NC(=O)c1ccccc1Br (centres undefined) | 2.8µM* | -2% | 5µM* | 0% | -6
Cn1ccc(C(=O)Nc2ccc3c(c2)OCCO3)n1 | 7.9µM* | 1% | ? | -16% | -13
Cc1cccc(NC(=S)N2CCN(S(=O)(=O)c3ccc(F)cc3)CC2)c1 | 13µM* | -9% | -16% | 37% | 2
Oc1ccc(C[C@H]2CNC(=S)N2CCc2cc(C(F)(F)F)cc(C(F)(F)F)c2)cc1 | 18µM* | 0% | -11% | 21% | -17
CC1CCN(C(=S)NC(=O)c2ccc(C(C)(C)C)cc2)CC1 | / | -9% | / | -9% | -8
CC/C(=N\NC(=O)c1ccoc1C)c1ccc(C)o1 | 5µM* | 2% | 10% | ? | -3
Cc1ccc2nc(-c3ccc(NC(=O)COC(=O)c4ccc([N+](=O)[O-])o4)cc3)sc2c1 | 0.1µM* | -6% | 5µM* | -7% | -11
Cc1ccc(OCCCSc2nc(-c3ccc(C(C)(C)C)cc3)nc3cc(=O)[nH]n23)cc1C | / | -3% | / | / | /
COCCNC(=S)Nc1cc(OC)c(NC(=O)c2ccco2)cc1OC | -31% | 30% | -4% | 0% | 4
CCn1cc(/C=N/NC(=O)c2ccc(C#N)cc2F)c2ccccc21 | -140% | -12% | 10µM* | 7% | 12
Oc1ccc2ccccc2c1-c1sc(Nc2ccccc2)n[n+]1-c1ccc(F)cc1 | -7% | -27% | -13% | 25% | -13
CCOc1cc(/C=C2\CCC/C(=C\c3cc(Cl)c(O)c(OCC)c3)C2=O)cc(Cl)c1O | ? | 19% | 11µM* | -49% | -3
COc1cccc(NC(=S)NC2CC3CCCC(C2)N3CC(C)C)c1 (centres undefined) | 10µM* | -9% | 7% | -17% | -12
SMILES | RORgamma inh | ERG Ets-DNA blk | VP16 counter | Integrin act MD | Giardia killer
CC(C)(C)c1cc(CCC(=O)NNC(=S)NC(=O)c2ccccc2)cc(C(C)(C)C)c1O | 11µM* | 1% | 13µM* | -62% | -16
CCN(CC)c1ccc(-c2nn3c(-c4ccccc4OC)nnc3s2)cc1 | ? | 4% | 14µM* | -4% | 1
COc1cccc(C(=O)NNC2=C(C(=O)C(F)(F)F)CCC2)c1 | 5.6µM* | 3% | ? | 7% | -9
S=C(NCCN1CCOCC1)N/N=C/c1ccccc1 | 13µM* | -5% | ? | -7% | 3
COCCNC(=S)N/N=C(\C)c1ccc(C)c([N+](=O)[O-])c1 | 3.5µM* | 0% | 4µM* | 2% | 12
CC1CC(C)C(=NNC(N)=O)C(C(O)CC2CCC(=O)NC2=O)C1 (centres undefined) | / | -11% | / | -47% | ?
COc1cc(N/N=C/c2ccc(N(C)C)cc2)ncn1 | ? | -3% | ? | -7% | -3
COc1cc2c(cc1NC(=O)Cc1ccc(C)cc1)oc1ccccc12 | ? | -8% | 0% | 1.1µM* | -6
O=C(/C=C/c1ccccc1Cl)c1cccnc1 | ? | 8% | ? | -64% | 12
Cc1nnc(N/N=C/c2ccc(-c3ccccc3F)o2)n1N | 7.9µM* | -2% | ? | -19% | 4
COc1ccc([C@]23Cc4cc(OC)c(OC)cc4C(O2)c2c(cc(C)n(Cc4ccccc4)c2=O)O3)cc1 | 5%[10 µM] | / | ? | / | /
Cc1ccc(CNC(=O)Cc2csc(Nc3nc(=S)[nH]c4ccccc34)n2)cc1 | 1.4µM* | / | 7.1µM* | / | /
Nc1n[nH]c2c1C1(CCCC1)Cc1ccccc1-2 | ? | -1% | -11% | 17% | 3
CCCc1cc(=O)n2[nH]c(SCc3ccc(Cl)cc3)nc2n1 | -6% | -1% | 4% | ? | -18
CC(C)(C)c1ccc(-c2n[nH]c(=S)n2-c2ccccc2)cc1 | 3.2µM* | 2% | 2.8µM* | 11% | 4
O=C1[C@H]2[C@H]3[C@H](O)[C@H](O)C/C(=N/OCc4ccccc4)[C@@H]3CC[C@@H]2C(=O)N1C[C@@H]1CCCO1 | -4%[10 µM] | / | -2%[10 µM] | / | /
CC(C)[C@H](CO)N(Cc1cccc(F)c1)c1nc(Nc2cccc(Cl)c2)c2ncn(C(C)C)c2n1 | 5% | -1% | -23% | -41% | -9
CCc1ccc(OCC(=O)NC(NC(=S)Nc2ccc(C)cc2C)C(Cl)(Cl)Cl)cc1 (centres undefined) | 10µM* | -10% | ? | 12% | -7
COc1ccccc1N(CC(=O)N1CCN(c2ccccc2)CC1)S(=O)(=O)c1ccc(C)cc1 | 9% | 12% | 0% | -12% | 7
CC(C)Cn1c([N+](=O)[O-])nc2c1c(=O)[nH]c(=O)n2C | 8.9µM* | 0% | ? | -46% | -5
COc1ccc(Cl)cc1NC(=O)c1nn(-c2ccc(C)cc2)c(=O)n(C)c1=O | / | 7% | / | / | /
COc1ccc(NC(=O)c2cc(OCCCN(C)C)nn2Cc2ccccc2)cc1 | -2% | / | -2% | / | /
C[C@H](O/N=C1/[C@H]2O[C@@H]2[C@@H](O)[C@H]2[C@H]1CCn1c(=O)n(-c3ccccc3)c(=O)n12)c1cn([C@H]2COC[C@H]2O)nn1 | 0%[10 µM] | / | -13%[10 µM] | / | /
c1ccc(OCCCCn2cnc3ccccc32)cc1 | 13µM* | -13% | ? | -18% | -9
CC(=O)c1cc(NC(=O)c2cccc(C(F)(F)F)c2)c(=O)oc1C | 3.2µM* | 9% | 7.1µM* | -55% | -15
Cc1ccc(C(=O)O/N=C(\N)c2ccccc2)c(Cl)c1 | 4.5µM* | 2% | 8.9µM* | 11% | -29
Cc1c(Cl)cccc1NC(=O)CSc1nccn1C | / | -1% | / | ? | -4
